Tests used:
Assay in all cases: DAPPL (digital affinity profiling via proximity ligation, sequencing); 10 mM Tris-HCl pH 7.5, 50 mM NaCl, 1 mM DTT, 4% glycerol, room temperature, 30 min; GST-TFs on glutathione beads, 16-mer random dsDNA library, 0.1% formaldehyde crosslink after washing; high values mean tight binding
Conditions in all cases: protein: recombinant; tags: N-terminal GST; dsDNA, one strand shown
ERF = target: T1, ERF (Homo sapiens, UniProt P50548 1-548)
T1 sequence: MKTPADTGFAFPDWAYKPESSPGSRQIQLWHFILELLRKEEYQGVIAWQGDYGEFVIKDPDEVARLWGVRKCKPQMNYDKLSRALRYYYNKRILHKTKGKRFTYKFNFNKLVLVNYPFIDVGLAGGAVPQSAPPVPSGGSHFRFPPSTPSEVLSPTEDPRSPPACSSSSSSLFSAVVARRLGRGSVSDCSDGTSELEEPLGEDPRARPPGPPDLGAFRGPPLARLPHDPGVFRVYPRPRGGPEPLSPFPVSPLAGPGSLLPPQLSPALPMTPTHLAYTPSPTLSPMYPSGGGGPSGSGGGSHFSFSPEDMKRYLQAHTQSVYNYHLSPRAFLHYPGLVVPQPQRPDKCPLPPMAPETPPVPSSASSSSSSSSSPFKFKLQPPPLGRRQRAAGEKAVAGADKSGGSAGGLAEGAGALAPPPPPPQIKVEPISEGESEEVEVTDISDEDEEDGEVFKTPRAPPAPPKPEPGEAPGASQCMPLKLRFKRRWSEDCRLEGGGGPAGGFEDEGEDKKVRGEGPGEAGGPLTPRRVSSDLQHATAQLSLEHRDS
Method in brief: (§1)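 Sequencing on an Illumina NextSeq500 followed washing, crosslinking with 0.1% formaldehyde, proximity ligation (BsaI/T4 ligase, 1 h, 37 °C) and PCR amplification of pools that had been incubated for 30 min at room temperature with 200 nmole of a random double-stranded 16-mer DNA library in Tris/NaCl/DTT/glycerol buffer. Each pool held DNA-barcoded human transcription factors, expressed in yeast as GST fusions and captured on glutathione beads, plus a tag-only sample. Binding signal is a hexamer's read frequency for a factor divided by its frequency in the tag-only sample.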

ETV3L = target: T2, ETV3L (Homo sapiens, UniProt Q6ZN32 1-361)
T2 sequence: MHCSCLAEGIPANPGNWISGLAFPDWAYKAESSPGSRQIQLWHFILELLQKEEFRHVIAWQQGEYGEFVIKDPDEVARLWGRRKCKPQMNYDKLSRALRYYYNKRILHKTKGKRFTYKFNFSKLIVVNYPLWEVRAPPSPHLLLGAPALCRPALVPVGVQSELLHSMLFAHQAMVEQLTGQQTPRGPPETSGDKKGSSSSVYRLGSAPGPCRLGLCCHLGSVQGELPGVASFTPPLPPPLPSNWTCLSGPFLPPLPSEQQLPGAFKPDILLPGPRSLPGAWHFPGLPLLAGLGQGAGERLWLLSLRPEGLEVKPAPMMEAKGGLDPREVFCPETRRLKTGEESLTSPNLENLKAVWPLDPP
Method in brief: as §1

ETS2 = target: T3, ETS2 (Homo sapiens, UniProt P15036 1-469)
T3 sequence: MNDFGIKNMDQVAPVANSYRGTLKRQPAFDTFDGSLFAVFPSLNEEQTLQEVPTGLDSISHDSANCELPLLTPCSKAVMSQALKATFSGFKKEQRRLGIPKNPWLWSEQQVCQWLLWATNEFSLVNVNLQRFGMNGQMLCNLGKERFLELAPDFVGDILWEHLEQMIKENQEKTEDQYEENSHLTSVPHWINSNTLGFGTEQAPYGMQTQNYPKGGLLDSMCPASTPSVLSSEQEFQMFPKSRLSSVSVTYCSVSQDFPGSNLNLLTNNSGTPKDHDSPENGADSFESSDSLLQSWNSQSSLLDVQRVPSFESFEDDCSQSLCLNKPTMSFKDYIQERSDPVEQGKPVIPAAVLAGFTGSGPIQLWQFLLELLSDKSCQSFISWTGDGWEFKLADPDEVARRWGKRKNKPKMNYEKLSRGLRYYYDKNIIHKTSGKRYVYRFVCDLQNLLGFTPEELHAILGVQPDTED
Method in brief: as §1

SPDEF = target: T4, SPDEF (Homo sapiens, UniProt O95238 1-335)
T4 sequence: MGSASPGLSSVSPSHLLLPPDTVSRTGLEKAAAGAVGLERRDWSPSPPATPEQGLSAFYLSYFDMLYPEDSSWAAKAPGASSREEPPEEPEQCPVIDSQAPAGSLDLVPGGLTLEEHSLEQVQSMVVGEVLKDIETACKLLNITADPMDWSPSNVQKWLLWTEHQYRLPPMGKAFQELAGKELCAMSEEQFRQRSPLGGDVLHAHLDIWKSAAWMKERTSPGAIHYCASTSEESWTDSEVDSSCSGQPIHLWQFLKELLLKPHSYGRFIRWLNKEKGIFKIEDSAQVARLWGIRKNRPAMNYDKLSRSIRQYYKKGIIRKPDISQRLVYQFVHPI
Method in brief: as §1

ETV7 = target: T5, ETV7 (Homo sapiens, UniProt Q9Y603 1-341)
T5 sequence: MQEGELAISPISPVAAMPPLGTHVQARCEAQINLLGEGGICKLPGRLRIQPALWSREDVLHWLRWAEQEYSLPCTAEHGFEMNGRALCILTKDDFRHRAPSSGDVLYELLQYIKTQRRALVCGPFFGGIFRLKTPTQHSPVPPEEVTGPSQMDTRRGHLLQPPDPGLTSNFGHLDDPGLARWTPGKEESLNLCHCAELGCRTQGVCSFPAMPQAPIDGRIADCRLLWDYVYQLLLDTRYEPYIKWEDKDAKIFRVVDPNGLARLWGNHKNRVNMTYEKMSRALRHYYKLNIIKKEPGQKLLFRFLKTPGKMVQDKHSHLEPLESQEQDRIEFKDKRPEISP
Method in brief: as §1

ELF5 = target: T6, ELF5 (Homo sapiens, UniProt Q9UKW6-2 1-255)
T6 sequence: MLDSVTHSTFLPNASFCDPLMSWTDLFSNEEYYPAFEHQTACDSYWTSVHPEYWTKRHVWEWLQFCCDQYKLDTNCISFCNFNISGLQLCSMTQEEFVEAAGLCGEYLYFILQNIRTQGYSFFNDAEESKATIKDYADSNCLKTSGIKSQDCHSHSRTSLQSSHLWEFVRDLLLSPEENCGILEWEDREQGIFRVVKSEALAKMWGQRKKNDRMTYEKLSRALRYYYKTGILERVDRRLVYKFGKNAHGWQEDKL
Method in brief: as §1

ETV3 = target: T7, ETV3 (Homo sapiens, UniProt P41162-2 1-143)
T7 sequence: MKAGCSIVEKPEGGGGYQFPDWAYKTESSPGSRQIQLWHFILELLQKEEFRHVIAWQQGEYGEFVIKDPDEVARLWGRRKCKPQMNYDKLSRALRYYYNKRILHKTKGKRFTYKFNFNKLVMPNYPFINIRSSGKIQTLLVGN
Method in brief: as §1

ETV6 = ETV6 (Homo sapiens, UniProt P41212 1-452)
Method in brief: as §1

ETV6, sequence (P41212 whole entry): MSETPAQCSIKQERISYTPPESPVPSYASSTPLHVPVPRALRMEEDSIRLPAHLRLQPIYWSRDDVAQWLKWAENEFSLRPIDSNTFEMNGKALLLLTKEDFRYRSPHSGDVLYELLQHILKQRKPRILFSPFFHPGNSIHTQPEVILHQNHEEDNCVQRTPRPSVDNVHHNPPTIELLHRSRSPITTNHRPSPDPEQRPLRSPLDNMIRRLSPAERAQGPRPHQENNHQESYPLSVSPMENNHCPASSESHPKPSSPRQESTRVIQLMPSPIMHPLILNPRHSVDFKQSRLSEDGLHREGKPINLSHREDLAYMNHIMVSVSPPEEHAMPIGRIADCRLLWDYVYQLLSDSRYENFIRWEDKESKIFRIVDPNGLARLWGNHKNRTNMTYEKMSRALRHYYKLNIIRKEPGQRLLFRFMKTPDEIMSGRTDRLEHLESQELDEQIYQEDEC

Sequence	binding signal (ERF)	binding signal (ETV3L)	binding signal (ETS2)	binding signal (SPDEF)	binding signal (ETV7)	binding signal (ELF5)	binding signal (ETV3)	binding signal (ETV6)
TAGCTC	1.04 fold enrichment (6-mer frequency, TF over GST control)	1.14 fold enrichment (6-mer frequency, TF over GST control)	1.21 fold enrichment (6-mer frequency, TF over GST control)	1.24 fold enrichment (6-mer frequency, TF over GST control)	1.24 fold enrichment (6-mer frequency, TF over GST control)	1.1 fold enrichment (6-mer frequency, TF over GST control)	1.17 fold enrichment (6-mer frequency, TF over GST control)	1.14 fold enrichment (6-mer frequency, TF over GST control)
TAGTTT	1.36 fold enrichment (6-mer frequency, TF over GST control)	1.31 fold enrichment (6-mer frequency, TF over GST control)	1.19 fold enrichment (6-mer frequency, TF over GST control)	1.16 fold enrichment (6-mer frequency, TF over GST control)	1.19 fold enrichment (6-mer frequency, TF over GST control)	1.18 fold enrichment (6-mer frequency, TF over GST control)	1.32 fold enrichment (6-mer frequency, TF over GST control)	1.23 fold enrichment (6-mer frequency, TF over GST control)
ACTATG	1.15 fold enrichment (6-mer frequency, TF over GST control)	1.2 fold enrichment (6-mer frequency, TF over GST control)	1.3 fold enrichment (6-mer frequency, TF over GST control)	1.28 fold enrichment (6-mer frequency, TF over GST control)	1.18 fold enrichment (6-mer frequency, TF over GST control)	1.16 fold enrichment (6-mer frequency, TF over GST control)	1.25 fold enrichment (6-mer frequency, TF over GST control)	1.19 fold enrichment (6-mer frequency, TF over GST control)
TTAACT	1.23 fold enrichment (6-mer frequency, TF over GST control)	1.19 fold enrichment (6-mer frequency, TF over GST control)	1.25 fold enrichment (6-mer frequency, TF over GST control)	1.18 fold enrichment (6-mer frequency, TF over GST control)	1.16 fold enrichment (6-mer frequency, TF over GST control)	1.17 fold enrichment (6-mer frequency, TF over GST control)	1.22 fold enrichment (6-mer frequency, TF over GST control)	1.17 fold enrichment (6-mer frequency, TF over GST control)
CTTATT	1.44 fold enrichment (6-mer frequency, TF over GST control)	1.5 fold enrichment (6-mer frequency, TF over GST control)	1.51 fold enrichment (6-mer frequency, TF over GST control)	1.54 fold enrichment (6-mer frequency, TF over GST control)	1.43 fold enrichment (6-mer frequency, TF over GST control)	1.42 fold enrichment (6-mer frequency, TF over GST control)	1.31 fold enrichment (6-mer frequency, TF over GST control)	1.48 fold enrichment (6-mer frequency, TF over GST control)
ATATCG	1.23 fold enrichment (6-mer frequency, TF over GST control)	1.23 fold enrichment (6-mer frequency, TF over GST control)	1.17 fold enrichment (6-mer frequency, TF over GST control)	1.26 fold enrichment (6-mer frequency, TF over GST control)	1.16 fold enrichment (6-mer frequency, TF over GST control)	1.1 fold enrichment (6-mer frequency, TF over GST control)	1.14 fold enrichment (6-mer frequency, TF over GST control)	1.09 fold enrichment (6-mer frequency, TF over GST control)
CTCAAT	1.22 fold enrichment (6-mer frequency, TF over GST control)	1.36 fold enrichment (6-mer frequency, TF over GST control)	1.21 fold enrichment (6-mer frequency, TF over GST control)	1.21 fold enrichment (6-mer frequency, TF over GST control)	1.16 fold enrichment (6-mer frequency, TF over GST control)	1.27 fold enrichment (6-mer frequency, TF over GST control)	1.2 fold enrichment (6-mer frequency, TF over GST control)	1.23 fold enrichment (6-mer frequency, TF over GST control)
TTATCT	1.23 fold enrichment (6-mer frequency, TF over GST control)	1.44 fold enrichment (6-mer frequency, TF over GST control)	1.35 fold enrichment (6-mer frequency, TF over GST control)	1.24 fold enrichment (6-mer frequency, TF over GST control)	1.15 fold enrichment (6-mer frequency, TF over GST control)	1.22 fold enrichment (6-mer frequency, TF over GST control)	1.28 fold enrichment (6-mer frequency, TF over GST control)	1.25 fold enrichment (6-mer frequency, TF over GST control)
AACAAA	1.2 fold enrichment (6-mer frequency, TF over GST control)	1.14 fold enrichment (6-mer frequency, TF over GST control)	1.22 fold enrichment (6-mer frequency, TF over GST control)	1.11 fold enrichment (6-mer frequency, TF over GST control)	1.13 fold enrichment (6-mer frequency, TF over GST control)	1.16 fold enrichment (6-mer frequency, TF over GST control)	1.15 fold enrichment (6-mer frequency, TF over GST control)	1.18 fold enrichment (6-mer frequency, TF over GST control)
TAATTC	1.29 fold enrichment (6-mer frequency, TF over GST control)	1.38 fold enrichment (6-mer frequency, TF over GST control)	1.48 fold enrichment (6-mer frequency, TF over GST control)	1.37 fold enrichment (6-mer frequency, TF over GST control)	1.38 fold enrichment (6-mer frequency, TF over GST control)	1.41 fold enrichment (6-mer frequency, TF over GST control)	1.51 fold enrichment (6-mer frequency, TF over GST control)	1.53 fold enrichment (6-mer frequency, TF over GST control)
CTTCGC	1.61 fold enrichment (6-mer frequency, TF over GST control)	1.45 fold enrichment (6-mer frequency, TF over GST control)	1.42 fold enrichment (6-mer frequency, TF over GST control)	1.54 fold enrichment (6-mer frequency, TF over GST control)	1.38 fold enrichment (6-mer frequency, TF over GST control)	1.34 fold enrichment (6-mer frequency, TF over GST control)	1.43 fold enrichment (6-mer frequency, TF over GST control)	1.34 fold enrichment (6-mer frequency, TF over GST control)
ATTGTA	1.27 fold enrichment (6-mer frequency, TF over GST control)	1.28 fold enrichment (6-mer frequency, TF over GST control)	1.17 fold enrichment (6-mer frequency, TF over GST control)	1.18 fold enrichment (6-mer frequency, TF over GST control)	1.28 fold enrichment (6-mer frequency, TF over GST control)	1.21 fold enrichment (6-mer frequency, TF over GST control)	1.26 fold enrichment (6-mer frequency, TF over GST control)	1.27 fold enrichment (6-mer frequency, TF over GST control)
GAATGT	1.04 fold enrichment (6-mer frequency, TF over GST control)	1.1 fold enrichment (6-mer frequency, TF over GST control)	1.06 fold enrichment (6-mer frequency, TF over GST control)	1.16 fold enrichment (6-mer frequency, TF over GST control)	1.13 fold enrichment (6-mer frequency, TF over GST control)	1.08 fold enrichment (6-mer frequency, TF over GST control)	1.12 fold enrichment (6-mer frequency, TF over GST control)	1.03 fold enrichment (6-mer frequency, TF over GST control)
TCATCC	1.2 fold enrichment (6-mer frequency, TF over GST control)	1.42 fold enrichment (6-mer frequency, TF over GST control)	1.35 fold enrichment (6-mer frequency, TF over GST control)	1.85 fold enrichment (6-mer frequency, TF over GST control)	1.24 fold enrichment (6-mer frequency, TF over GST control)	1.6 fold enrichment (6-mer frequency, TF over GST control)	1.55 fold enrichment (6-mer frequency, TF over GST control)	1.38 fold enrichment (6-mer frequency, TF over GST control)
ATCAAC	1.15 fold enrichment (6-mer frequency, TF over GST control)	1.23 fold enrichment (6-mer frequency, TF over GST control)	1.18 fold enrichment (6-mer frequency, TF over GST control)	1.06 fold enrichment (6-mer frequency, TF over GST control)	1.02 fold enrichment (6-mer frequency, TF over GST control)	1.02 fold enrichment (6-mer frequency, TF over GST control)	1.12 fold enrichment (6-mer frequency, TF over GST control)	1.1 fold enrichment (6-mer frequency, TF over GST control)

From article PMC7862700, “An all-to-all approach to the identification of sequence-specific readers for epigenetic DNA modifications on cytosine”
